Results published in ChEMBL document CHEMBL1201862, “PubChem BioAssay data set” (2004).
The campaign covered roughly 400,000 compounds. About 1,900 (0.47%) were called active. Inconclusive results (about 14%) are left out. How the calls were made is not given here. The entries come from a sample that favours actives as a whole.

target: Ataxin-2 (Homo sapiens) (UniProt Q99700); assay: qHTS for Inhibitors of ATXN expression.; format: functional
Sequence (Q99700 whole entry): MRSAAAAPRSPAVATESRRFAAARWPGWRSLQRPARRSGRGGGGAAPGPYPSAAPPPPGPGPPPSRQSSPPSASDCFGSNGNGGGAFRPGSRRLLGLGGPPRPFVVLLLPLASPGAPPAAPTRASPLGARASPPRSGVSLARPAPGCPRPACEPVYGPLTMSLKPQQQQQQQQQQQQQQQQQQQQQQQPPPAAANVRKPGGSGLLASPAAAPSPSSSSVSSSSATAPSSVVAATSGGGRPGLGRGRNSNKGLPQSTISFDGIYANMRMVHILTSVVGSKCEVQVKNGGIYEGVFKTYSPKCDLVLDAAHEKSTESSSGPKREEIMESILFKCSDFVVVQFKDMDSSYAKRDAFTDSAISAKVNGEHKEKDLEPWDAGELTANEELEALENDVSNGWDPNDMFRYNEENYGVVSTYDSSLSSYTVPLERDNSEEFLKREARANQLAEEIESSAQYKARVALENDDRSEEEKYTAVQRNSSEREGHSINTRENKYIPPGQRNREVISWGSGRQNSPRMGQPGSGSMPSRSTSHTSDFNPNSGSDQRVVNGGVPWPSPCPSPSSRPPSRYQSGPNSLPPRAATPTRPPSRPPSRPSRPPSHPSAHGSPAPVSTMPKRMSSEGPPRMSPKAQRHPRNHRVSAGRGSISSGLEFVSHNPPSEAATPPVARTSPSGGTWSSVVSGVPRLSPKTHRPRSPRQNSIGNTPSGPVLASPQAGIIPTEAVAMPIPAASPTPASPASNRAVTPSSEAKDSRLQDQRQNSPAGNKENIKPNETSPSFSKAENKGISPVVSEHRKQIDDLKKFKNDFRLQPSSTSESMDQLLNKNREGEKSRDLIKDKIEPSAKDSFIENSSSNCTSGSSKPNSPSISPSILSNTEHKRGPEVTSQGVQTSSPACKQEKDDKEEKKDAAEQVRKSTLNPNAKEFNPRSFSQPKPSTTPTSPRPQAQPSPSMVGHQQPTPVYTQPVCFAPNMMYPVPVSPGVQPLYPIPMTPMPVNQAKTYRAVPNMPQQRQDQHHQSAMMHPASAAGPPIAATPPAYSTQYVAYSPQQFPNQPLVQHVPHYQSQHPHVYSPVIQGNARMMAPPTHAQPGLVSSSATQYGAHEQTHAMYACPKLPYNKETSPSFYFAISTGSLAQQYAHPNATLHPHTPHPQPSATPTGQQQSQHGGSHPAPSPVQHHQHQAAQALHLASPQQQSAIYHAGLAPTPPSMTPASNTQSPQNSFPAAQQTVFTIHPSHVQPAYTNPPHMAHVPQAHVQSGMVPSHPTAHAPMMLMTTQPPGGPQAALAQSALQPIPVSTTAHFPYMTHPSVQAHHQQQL

SMILES | Potency
COc1ccc(Nc2cc(C)c3cc(NC(=O)c4ccccc4Cl)ccc3n2)cc1 | inactive
Fc1cccc(F)c1CN1CCN(c2ccc(Cl)cc2)CC1 | inactive
CCCNC(=O)c1c(N)n(CC2CCCO2)c2nc3ccccc3nc12 (stereo not drawn) | inactive
CC1=NCCc2c1[nH]c1cc(O)ccc21 | inactive
CC(C)(C)C(=O)c1cn(Cc2ccccc2)c2ccccc12 | inactive
NNC(=O)CN1C(=O)CN=C(c2ccccc2)c2cc(Br)ccc21 | inactive
COc1cc2c3c(c1OC)Oc1ccc(cc1)C[C@H]1c4c(cc(OC)c(OC)c4Oc4ccc(cc4)C[C@@H]3N(C)CC2)CCN1C | 15.8 µM (active)
COc1ccc(C(c2nnnn2-c2ccc(OC)cc2)N2CCC3(CC2)C(=O)NCN3c2ccccc2)cc1 (stereo not drawn) | 35.5 µM (active)
CC(Cc1ccccc1)NC(=O)CCCCC(=O)NC(C)Cc1ccccc1 (stereo not drawn) | inactive
COc1ccc(Nc2nc(N)nc(CSc3nc4ccccc4s3)n2)cc1 | 39.8 µM (active)
C=C1C(=O)OC2CC3(C)OC3CCC(C)=CC(OC(C)=O)C12 (stereo not drawn) | 33.6 µM (active)
CC(C)OC(=O)c1c(N)n(CC2CCCO2)c2nc3ccccc3nc12 (stereo not drawn) | inactive
CCCCCn1c(=O)c(C(=O)NCc2ccccc2Cl)c(O)c2ccccc21 | inactive
Cc1ccc(OCCOc2cccc(C=C3C(=O)NC(=O)NC3=O)c2)cc1 | inactive
O=C1NCN(c2ccccc2)C12CCN(C(c1cc3ccccc3o1)c1nnnn1Cc1ccccc1)CC2 (stereo not drawn) | 39.8 µM (active)
Nc1ccc2c3c(cccc13)-c1ccccc1-2 | inactive
Clc1ccc2sc(C3CCNCC3)nc2c1 | inactive
CCN(CC)c1ccc(N/C=C2\C(=O)NC(=O)N(Cc3ccco3)C2=O)cc1 | inactive
Nc1c(C(=O)NCC2CCCO2)c2nc3ccccc3nc2n1Cc1ccco1 (stereo not drawn) | inactive
COc1ccc(C(=O)C2CCCN(Cc3cnc(C)s3)C2)c(OC)c1 (stereo not drawn) | inactive
C=C1C(=O)O[C@@H]2C[C@@H](C)[C@@H]3C=CC(=O)[C@@]3(C)[C@@H](OC(=O)CC(=O)O[C@H]3[C@@H]4C(=C)C(=O)O[C@@H]4C[C@@H](C)[C@@H]4C=CC(=O)[C@]43C)[C@H]12 | 0.562 µM (active)
COc1ccc(C2CC(c3cccs3)=NN2c2nc(C)c(C(C)=O)s2)cc1OC (stereo not drawn) | inactive

SMILES | Potency
O=C(c1ccc(-c2ccccc2)c(F)c1)C1CCCN(CCO)C1 (stereo not drawn) | inactive
Cc1cc2c(C(F)(F)F)cc(=O)oc2c2c1NCCC2 | inactive
COCCNC(=O)c1c(NC(=O)c2ccco2)n(Cc2ccccc2)c2nc3ccccc3nc12 | inactive
CCCCn1c(NS(=O)(=O)c2ccc(C)cc2)c(C(=O)OCC)c2nc3ccccc3nc21 | inactive
Cc1n[nH]c2ccc(-c3cncc(OC[C@@H](N)Cc4c[nH]c5ccccc45)c3)cc12 | 11.2 µM (active)
CC(=O)OC1C2(CC3N4C(=O)C5(CO)SSC4(CC31O)C(=O)N5C)OC(C)C(C)(C)C2=O (stereo not drawn) | 2.38 µM (active)
Cc1cc(C=C2C(=O)NC(=S)NC2=O)c(C)n1-c1ccc2c(c1)OCO2 | 39.8 µM (active)
CC[C@@]1(O)C(=O)OCc2c1cc1n(c2=O)Cc2cc3ccccc3nc2-1 | 0.01 µM (active)
O=C1NC(=O)N(CCc2ccccc2)C(=O)/C1=C\NN1CCOCC1 | inactive
CCOc1ccc(N2C(=O)NC(=O)/C(=C\c3ccccc3[N+](=O)[O-])C2=O)cc1 | inactive
CCc1ccc2c(c1)Sc1ccccc1CC2N1CCN(C)CC1 (stereo not drawn) | inactive
COc1ccc2c3c([nH]c2c1)C(C)=NCC3 | inactive
CCOC(=O)[C@]12Cc3c(cc(OC)c(OC)c3OC)[C@H]1N(C)C(=O)c1cc(OC)ccc12 | 11.2 µM (active)
COc1ccc(C[C@@H]2NC[C@H](O)[C@@H]2OC(C)=O)cc1 | 0.0891 µM (active)
CC(=O)OC(C)(C)/C=C/C(=O)[C@](C)(O)[C@H]1[C@H](O)C[C@@]2(C)[C@@H]3CC=C4[C@H](C[C@H](O)C(=O)C4(C)C)[C@]3(C)C(=O)C[C@]12C | 39.8 µM (active)
Cc1cnc(SCc2ccccn2)nc1C1CCCN(C(=O)c2scc3c2CCCC3)C1 (stereo not drawn) | 25.1 µM (active)
Nc1c(C(=O)Nc2ccc(Cl)cc2)sc2nc3c(cc12)N1CCC3CC1 | inactive
CCC1(C)OC(c2ccccc2)=C/C(=C/C=C2C(=O)NC(=O)NC2=O)O1 (stereo not drawn) | inactive
Cc1ccc([C@H]2C[C@H](O)[C@@H](n3cc(COC(=O)c4ccccc4)nn3)CN2CC2CCCCC2)cc1 | 31.6 µM (active)
O=C(Cn1c(NCCCl)nc2ccccc21)c1ccc(Br)cc1 | inactive
CCCN1CCc2cccc3c2[C@H]1Cc1ccc(O)c(O)c1-3 | 35.5 µM (active)
CC[n+]1c(/C=C/C=C/c2ccc(N(C)C)cc2)sc2ccccc21 | 5.32 µM (active)

SMILES | Potency
CCOC(=O)[C@]12Cc3cc(C)ccc3[C@H]1N(C(C)C)C(=O)c1ccccc12 | 11.2 µM (active)
Cc1ccnc(NS(=O)(=O)c2ccc(NC=C3C(=O)N(C)C(=O)N(C)C3=O)cc2)n1 | inactive
COc1ccc(N2C(=O)NC(=O)/C(=C\c3c[nH]c4ccccc34)C2=O)cc1 | inactive
COc1ccc(-n2c(/C=C/c3ccc(O)cc3)nc3ccccc3c2=O)cc1 | inactive
COc1cccc(CNCCc2cccc(F)c2)c1OC | inactive
CCCCn1c(NS(=O)(=O)c2ccccc2)c(C(=O)OCC)c2nc3ccccc3nc21 | inactive
CCOc1ccc(C(=O)Nc2cccc(C(=O)OCc3cc(=O)n4nc(C5CC5)sc4n3)c2)cc1 | 3.55 µM (active)
CC(C)c1ccc(N2C(=O)NC(=O)/C(=C/C=C/c3ccco3)C2=O)cc1 | 39.8 µM (active)
COc1ccc(-n2c(/C=C/c3ccc(O)c(O)c3)nc3ccccc3c2=O)cc1 | inactive
CCCCCn1c(=O)c(C(=O)Nc2ccccc2Cl)c(O)c2ccccc21 | inactive
COc1cccc(C(c2nnnn2C2CCCC2)N2CCC3(CC2)C(=O)NCN3c2ccccc2)c1OC (stereo not drawn) | 39.8 µM (active)
Cn1c(=O)c2c(nc(NN/C=C3/C(=O)NC(=S)N(C4CCCCC4)C3=O)n2C)n(C)c1=O | inactive
COCCCn1c(=O)/c(=C\c2ccccc2OC(F)F)s/c1=C(/C#N)C(=O)NCCOC | inactive
O=C1NC(=S)NC(=O)C1=NNc1ccc2c(c1)OCCO2 | 44.7 µM (active)
Oc1nc2ccccc2n1C1CCN(C(CCc2ccccc2)c2nnnn2C2CCCCC2)CC1 (stereo not drawn) | 39.8 µM (active)
c1ccc(-c2cc(-c3ccccc3)[n+](-c3ccccc3)c(-c3ccccc3)c2)cc1 | 25.1 µM (active)
Cc1ccc(C)c(S(=O)(=O)Nc2ccc3c(c2)CCCN3C(=O)c2cccs2)c1 | 39.8 µM (active)
C=CC[C@@H](CC/C=C/C=C/CC/C=C\[C@@H]1CSC([C@@H]2C[C@@H]2C)=N1)OC | 17.8 µM (active)
C[C@@]12CC[C@H](O)C[C@@H]1CC[C@H]1[C@@H]2C[C@@H](O)[C@]2(C)[C@@H](C3=CC(=O)OC3)CC[C@]12O | 3.16 µM (active)
CCn1cc(C(=O)NCCc2ccc(OC)c(OC)c2)c(=O)c2cc(S(=O)(=O)N(C)C3CCCCC3)ccc21 | 25.1 µM (active)
Cc1ccccc1NC(=NCCCN1CC1)Nc1ccccc1C | 9.47 µM (active)
CCC(C(=O)Nc1ccc(Cl)cc1)N1CCCC1=O (stereo not drawn) | inactive

SMILES | Potency
Cn1c(=O)oc2cc(NC(=O)CCl)ccc21 | 31.6 µM (active)
O=C(NNC(=O)C12CC3CC(CC(C3)C1)C2)c1ccccc1F | inactive
C[C@@]12CC[C@H]3[C@@H](CC[C@]4(O)C[C@H](O)CC[C@@]34C=O)[C@]1(O)CC[C@@H]2C1=CC(=O)OC1 | 0.708 µM (active)
Cc1sc2ncnc(N3CCC(C(=O)Nc4ccc(C#N)c(Cl)c4)CC3)c2c1C | 39.8 µM (active)
CN(C)c1ccc(C=C2C(=O)NC(=S)NC2=O)cc1 | 44.7 µM (active)
Nc1c(C(=O)NCCN2CCOCC2)c2nc3ccccc3nc2n1Cc1ccccc1 | inactive
CC1=CC2/C=C(\C)CCC(O)C(O)/C=C/C(=O)C23C(=O)NC(CC(C)C)C3C1C (stereo not drawn) | 3.77 µM (active)
CCn1nc(-c2ccccc2)nc2c(=O)n(C)c(=O)nc1-2 | 20 µM (active)
O=C1NC(=O)N(CCc2ccccc2)C(=O)/C1=C(O)/C=C/c1c[nH]c2ccccc12 | inactive
C=CCc1ccccc1OCCn1c(C2CC(=O)N(Cc3ccc(F)cc3)C2)nc2ccccc21 (stereo not drawn) | 39.8 µM (active)
Cc1cccc(-c2noc(-c3ccc4c(c3)OCO4)n2)c1 | inactive
Cc1ccc(-c2cc(-c3ccc(C)cc3)[n+](-c3ccccc3)c(-c3ccc(C)cc3)c2)cc1 | 17.8 µM (active)
Cc1nc2cc(OC(=O)N(C)Cc3cccc(-c4ccncc4)c3)ccc2s1 | 39.8 µM (active)
CCOC(=O)[C@]12Cc3ccccc3[C@H]1N(C)C(=O)c1cc(OC)ccc12 | 31.6 µM (active)
O=C(NN1C(=O)C2C3C=CC(C4CC34)C2C1=O)c1cccc(Br)c1 (stereo not drawn) | inactive
Cc1cc(/C=C2\C(=O)NC(=O)N(Cc3ccccc3Cl)C2=O)c(C)n1-c1ccc(C(=O)O)cc1 | inactive
COc1ccc(-n2nnnc2C(c2ccccc2OC(F)(F)F)N2CCC3(CC2)C(=O)NCN3c2ccccc2)cc1 (stereo not drawn) | 39.8 µM (active)
O=C(Nc1c(Cl)cccc1Cl)Oc1cccc2cccnc12 | inactive
CCCCCN1C(=O)c2cc(OC)ccc2[C@@]2(C(=O)OCC)Cc3cc(OC)ccc3[C@@H]12 | 11.2 µM (active)
O=C1NC(=O)C(=Cc2ccc(SC3CCCCC3)o2)C(=O)N1 | 22.4 µM (active)
CCCCCCCSc1cc(OC)c(CCN(C)C)cc1OC | 39.8 µM (active)
COc1cc(Cl)ccc1Nc1ncc(C(=O)N2CCN(c3ccccc3OC)CC2)c2ccccc12 | inactive
